From the supplement of paper PMC10849652
Targets with a hit are over-represented here; the source holds about 7,900 in all. About 0.6% of all pairs of compound and target were hits. A number with no mark means an inactive call.

Legend:
Assay in all cases: log2 fold change, soluble protein after heating vs DMSO (PISA); higher = thermal stabilisation; K562 cells, 10 uM, 30 min; active = over 0.2 and 3.5 SD of the protein, either way, in both replicates (recomputed)
[1] = compound: COC1=CC=C(C=C1)CN2C=CC3=C2C=C(C=C3)C(=O)NO
How it was run: (§1)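 K562 cells (2×10^6 cells/mL) were treated with 10 μM compound for 30 min, and aliquots were heated for 3 min over 48°C-58°C. Pooled aliquots were extracted in PBS with 0.5% NP-40 at 4°C, and the supernatant after 21,000xg for 90 min was measured by TMTpro 16plex LC-MS/MS with channel sums equalised. Reported thermal stability, relative to control samples and from duplicates, is a log2 fold change.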

filanesib = compound: CON(C)C(=O)N1N=C(c2cc(F)ccc2F)S[C@@]1(CCCN)c1ccccc1 [filanesib]
How it was run: as §1

zotarolimus = compound: CO[C@H]1C[C@@H]2CC[C@@H](C)[C@@](O)(O2)C(=O)C(=O)N2CCCC[C@H]2C(=O)O[C@H]([C@H](C)C[C@@H]2CC[C@H](n3cnnn3)[C@H](OC)C2)CC(=O)[C@H](C)/C=C(\C)[C@@H](O)[C@@H](OC)C(=O)[C@H](C)C[C@H](C)/C=C/C=C/C=C/1C [zotarolimus]
How it was run: as §1

idasanutlin = compound: COc1cc(C(=O)O)ccc1NC(=O)[C@@H]1N[C@@H](CC(C)(C)C)[C@](C#N)(c2ccc(Cl)cc2F)[C@H]1c1cccc(Cl)c1F [idasanutlin]
How it was run: as §1

alisertib = compound: COc1cc(Nc2ncc3c(n2)-c2ccc(Cl)cc2C(c2c(F)cccc2OC)=NC3)ccc1C(=O)O [alisertib]
How it was run: as §1

[2] = compound: COc1cc2nc(-c3cc(F)ccc3O)nc(N[C@@H]3CNC[C@H]3C(C)(C)O)c2cc1OC
How it was run: as §1

gefitinib = compound: COc1cc2ncnc(Nc3ccc(F)c(Cl)c3)c2cc1OCCCN1CCOCC1 [gefitinib]
How it was run: as §1

[3] = compound: COc1cccc2cc(-c3nc([C@H]4CC[C@H](C(=O)O)CC4)n4ncnc(N)c34)[nH]c12
How it was run: as §1

lapatinib = compound: CS(=O)(=O)CCNCc1ccc(-c2ccc3ncnc(Nc4ccc(OCc5cccc(F)c5)c(Cl)c4)c3c2)o1 [lapatinib]
How it was run: as §1

pictilisib = compound: CS(=O)(=O)N1CCN(Cc2cc3nc(-c4cccc5[nH]ncc45)nc(N4CCOCC4)c3s2)CC1 [pictilisib]
How it was run: as §1

Chain of UniProt Q14527 (Q14527 whole entry, looked up): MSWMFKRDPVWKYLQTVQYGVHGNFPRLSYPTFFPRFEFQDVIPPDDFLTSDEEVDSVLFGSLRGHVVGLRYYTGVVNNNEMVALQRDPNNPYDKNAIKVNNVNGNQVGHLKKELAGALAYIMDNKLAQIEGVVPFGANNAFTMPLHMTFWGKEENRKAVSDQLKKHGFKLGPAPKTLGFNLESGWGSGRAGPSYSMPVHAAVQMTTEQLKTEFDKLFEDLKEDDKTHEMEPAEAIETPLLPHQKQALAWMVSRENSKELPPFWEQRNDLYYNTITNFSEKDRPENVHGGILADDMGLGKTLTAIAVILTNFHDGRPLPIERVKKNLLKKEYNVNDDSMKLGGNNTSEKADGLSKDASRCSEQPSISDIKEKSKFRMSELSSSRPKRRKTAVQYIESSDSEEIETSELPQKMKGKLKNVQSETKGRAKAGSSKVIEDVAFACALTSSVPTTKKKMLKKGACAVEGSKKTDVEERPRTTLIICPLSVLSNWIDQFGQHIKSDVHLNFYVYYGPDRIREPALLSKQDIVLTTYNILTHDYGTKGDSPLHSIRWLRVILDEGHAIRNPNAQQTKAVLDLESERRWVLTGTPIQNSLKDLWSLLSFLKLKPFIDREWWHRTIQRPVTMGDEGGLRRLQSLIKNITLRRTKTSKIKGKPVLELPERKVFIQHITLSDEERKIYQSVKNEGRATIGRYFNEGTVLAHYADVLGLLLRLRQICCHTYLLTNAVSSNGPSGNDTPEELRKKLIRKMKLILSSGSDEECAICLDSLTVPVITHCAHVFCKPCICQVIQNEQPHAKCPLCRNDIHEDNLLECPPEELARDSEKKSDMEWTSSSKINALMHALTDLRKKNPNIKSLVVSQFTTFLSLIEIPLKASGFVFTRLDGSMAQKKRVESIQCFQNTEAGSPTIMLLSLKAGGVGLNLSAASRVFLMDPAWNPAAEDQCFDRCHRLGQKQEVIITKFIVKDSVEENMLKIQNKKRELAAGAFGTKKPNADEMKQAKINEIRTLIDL
Chain of UniProt P85037 (P85037 whole entry, looked up): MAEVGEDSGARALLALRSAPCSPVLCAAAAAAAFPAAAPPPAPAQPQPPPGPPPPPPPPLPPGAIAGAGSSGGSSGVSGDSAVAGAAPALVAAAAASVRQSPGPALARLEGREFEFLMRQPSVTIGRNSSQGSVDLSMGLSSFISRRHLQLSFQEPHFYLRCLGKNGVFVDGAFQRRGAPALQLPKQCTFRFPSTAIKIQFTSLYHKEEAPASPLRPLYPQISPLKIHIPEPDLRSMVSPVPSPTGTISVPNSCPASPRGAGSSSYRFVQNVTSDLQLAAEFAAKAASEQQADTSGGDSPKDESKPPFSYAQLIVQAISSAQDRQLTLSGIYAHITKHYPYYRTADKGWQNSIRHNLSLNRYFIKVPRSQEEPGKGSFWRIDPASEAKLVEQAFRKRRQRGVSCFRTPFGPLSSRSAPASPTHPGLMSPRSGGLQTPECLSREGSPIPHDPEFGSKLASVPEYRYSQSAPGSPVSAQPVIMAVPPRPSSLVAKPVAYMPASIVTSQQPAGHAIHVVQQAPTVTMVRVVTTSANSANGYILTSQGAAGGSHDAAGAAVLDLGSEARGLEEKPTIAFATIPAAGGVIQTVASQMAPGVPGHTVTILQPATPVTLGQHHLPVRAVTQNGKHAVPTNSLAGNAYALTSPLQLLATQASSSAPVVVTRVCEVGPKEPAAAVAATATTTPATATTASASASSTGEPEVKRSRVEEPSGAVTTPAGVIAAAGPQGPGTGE
Chain of UniProt Q5JWF2 (Q5JWF2 whole entry, looked up): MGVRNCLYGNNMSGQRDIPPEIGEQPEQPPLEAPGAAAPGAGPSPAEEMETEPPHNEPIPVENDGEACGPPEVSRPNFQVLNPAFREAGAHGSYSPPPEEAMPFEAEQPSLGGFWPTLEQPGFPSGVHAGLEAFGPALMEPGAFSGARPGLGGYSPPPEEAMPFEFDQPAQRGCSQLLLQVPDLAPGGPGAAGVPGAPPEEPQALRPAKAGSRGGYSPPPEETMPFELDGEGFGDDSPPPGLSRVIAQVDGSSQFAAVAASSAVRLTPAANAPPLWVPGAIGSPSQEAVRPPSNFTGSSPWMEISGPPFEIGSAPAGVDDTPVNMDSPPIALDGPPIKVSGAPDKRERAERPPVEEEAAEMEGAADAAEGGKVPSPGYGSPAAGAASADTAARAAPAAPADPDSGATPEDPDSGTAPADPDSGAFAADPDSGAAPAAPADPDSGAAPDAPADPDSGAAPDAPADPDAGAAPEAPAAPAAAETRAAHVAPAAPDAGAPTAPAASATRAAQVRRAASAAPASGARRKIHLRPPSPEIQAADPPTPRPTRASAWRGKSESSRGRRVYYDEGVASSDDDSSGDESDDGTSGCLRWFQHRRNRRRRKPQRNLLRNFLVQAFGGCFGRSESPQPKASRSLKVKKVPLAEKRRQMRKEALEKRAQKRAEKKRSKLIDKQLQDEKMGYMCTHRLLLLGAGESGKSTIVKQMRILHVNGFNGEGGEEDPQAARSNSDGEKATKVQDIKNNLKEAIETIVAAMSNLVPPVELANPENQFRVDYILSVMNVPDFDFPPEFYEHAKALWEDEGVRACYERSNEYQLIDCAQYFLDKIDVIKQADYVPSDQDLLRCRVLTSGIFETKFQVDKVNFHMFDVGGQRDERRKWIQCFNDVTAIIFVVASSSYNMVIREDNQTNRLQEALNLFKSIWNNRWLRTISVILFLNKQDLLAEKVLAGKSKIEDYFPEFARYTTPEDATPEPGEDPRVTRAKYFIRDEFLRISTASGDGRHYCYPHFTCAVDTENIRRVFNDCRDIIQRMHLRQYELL
Chain of UniProt Q9Y680 (Q9Y680 whole entry, looked up): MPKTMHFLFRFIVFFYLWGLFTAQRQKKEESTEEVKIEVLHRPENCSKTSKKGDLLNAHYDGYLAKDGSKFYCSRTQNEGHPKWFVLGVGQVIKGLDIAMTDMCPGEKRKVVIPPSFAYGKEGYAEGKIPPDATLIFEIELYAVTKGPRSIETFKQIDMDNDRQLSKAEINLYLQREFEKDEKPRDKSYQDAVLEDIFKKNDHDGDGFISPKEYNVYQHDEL
Chain of UniProt Q8TEQ6 (Q8TEQ6 whole entry, looked up): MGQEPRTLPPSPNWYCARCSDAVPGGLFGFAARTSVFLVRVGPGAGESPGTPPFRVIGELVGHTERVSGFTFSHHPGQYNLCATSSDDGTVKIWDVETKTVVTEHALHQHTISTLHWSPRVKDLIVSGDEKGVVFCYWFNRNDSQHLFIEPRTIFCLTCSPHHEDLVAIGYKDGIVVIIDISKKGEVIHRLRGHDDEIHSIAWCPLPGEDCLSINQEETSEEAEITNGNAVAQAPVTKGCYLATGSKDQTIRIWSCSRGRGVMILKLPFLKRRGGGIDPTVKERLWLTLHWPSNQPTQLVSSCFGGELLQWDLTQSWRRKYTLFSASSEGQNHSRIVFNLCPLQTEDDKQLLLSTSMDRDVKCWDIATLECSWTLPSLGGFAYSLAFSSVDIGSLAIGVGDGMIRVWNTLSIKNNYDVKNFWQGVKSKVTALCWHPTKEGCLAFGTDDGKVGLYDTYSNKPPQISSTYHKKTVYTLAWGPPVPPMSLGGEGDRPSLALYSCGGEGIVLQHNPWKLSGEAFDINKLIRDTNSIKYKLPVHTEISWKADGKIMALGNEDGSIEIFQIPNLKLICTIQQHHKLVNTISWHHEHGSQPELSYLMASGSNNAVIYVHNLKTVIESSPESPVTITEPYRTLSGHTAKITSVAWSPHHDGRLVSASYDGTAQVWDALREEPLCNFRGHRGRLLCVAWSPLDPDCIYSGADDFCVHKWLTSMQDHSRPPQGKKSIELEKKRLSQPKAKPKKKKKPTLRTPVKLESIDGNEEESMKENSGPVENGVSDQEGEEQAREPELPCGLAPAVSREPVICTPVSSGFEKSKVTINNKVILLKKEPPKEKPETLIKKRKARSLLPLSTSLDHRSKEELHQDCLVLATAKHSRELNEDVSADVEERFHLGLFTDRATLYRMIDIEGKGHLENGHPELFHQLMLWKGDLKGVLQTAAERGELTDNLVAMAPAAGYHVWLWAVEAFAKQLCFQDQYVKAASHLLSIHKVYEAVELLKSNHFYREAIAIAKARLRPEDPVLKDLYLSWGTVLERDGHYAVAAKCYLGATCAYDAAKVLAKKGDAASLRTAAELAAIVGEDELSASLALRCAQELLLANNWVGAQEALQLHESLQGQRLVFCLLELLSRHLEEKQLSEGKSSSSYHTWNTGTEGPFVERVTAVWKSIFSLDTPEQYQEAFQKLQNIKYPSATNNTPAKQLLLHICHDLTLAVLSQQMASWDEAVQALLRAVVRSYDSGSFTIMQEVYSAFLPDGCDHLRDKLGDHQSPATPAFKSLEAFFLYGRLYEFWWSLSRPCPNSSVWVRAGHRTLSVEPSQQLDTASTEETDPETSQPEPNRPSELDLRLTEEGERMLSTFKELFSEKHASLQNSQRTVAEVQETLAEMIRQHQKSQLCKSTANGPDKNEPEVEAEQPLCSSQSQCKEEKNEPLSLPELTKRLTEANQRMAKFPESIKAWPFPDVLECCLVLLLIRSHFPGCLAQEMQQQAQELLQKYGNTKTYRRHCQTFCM
Chain of UniProt P22087 (P22087 whole entry, looked up): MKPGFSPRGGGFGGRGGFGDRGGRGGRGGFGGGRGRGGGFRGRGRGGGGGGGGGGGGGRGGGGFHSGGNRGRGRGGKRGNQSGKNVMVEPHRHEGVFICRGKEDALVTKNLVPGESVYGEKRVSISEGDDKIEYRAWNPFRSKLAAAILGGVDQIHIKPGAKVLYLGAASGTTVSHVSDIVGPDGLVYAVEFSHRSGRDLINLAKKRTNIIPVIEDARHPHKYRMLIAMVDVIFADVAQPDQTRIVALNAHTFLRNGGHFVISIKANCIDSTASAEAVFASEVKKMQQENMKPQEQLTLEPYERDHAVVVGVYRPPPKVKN
Chain of UniProt P0C0S5 (P0C0S5 whole entry, looked up): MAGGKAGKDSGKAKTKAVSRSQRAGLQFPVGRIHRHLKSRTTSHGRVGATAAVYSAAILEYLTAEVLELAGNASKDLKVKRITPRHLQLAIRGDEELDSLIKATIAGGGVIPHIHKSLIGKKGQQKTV

Target	log2 fold change [1]	log2 fold change (filanesib)	log2 fold change (zotarolimus)	log2 fold change (idasanutlin)	log2 fold change (alisertib)	log2 fold change [2]	log2 fold change (gefitinib)	log2 fold change [3]	log2 fold change (lapatinib)	log2 fold change (pictilisib)
HIP1 (UniProt O00291)	0.022	-0.026	0.017	-0.003	-0.269	0.029	0.016	0.047	0.059	0
GYG1 (UniProt P46976)	0.08	0.124	0.036	0.15	-0.133	-0.163	-0.028	-0.195	0.051	0.376 (active)
GREB1 (UniProt Q4ZG55)	0.448	0.074	0.07	-0.023	–	–	–	–	–	–
GGA2 (UniProt Q9UJY4)	0.012	-0.09	0.069	-0.017	-0.067	0.181	-0.004	0.112	-0.027	–
GEMIN5 (UniProt Q8TEQ6)	0.017	0.037	0.039	-0.024	-0.041	-0.235 (active)	0.013	-0.035	0.015	-0.021
GDE1 (UniProt Q9NZC3)	0.046	-0.102	0.043	-0.064	-0.176	0.012	0.008	0.01	-0.011	–
H2AZ1 (UniProt P0C0S5)	0.05	0.353	-0.113	0.266	0.039	-0.046	0.121	-0.161	0	-0.09
HMOX2 (UniProt P30519)	0.444 (active)	0.085	0.027	0.148	-0.03	0.036	0.006	-0.041	-0.045	-0.04
HMGN2 (UniProt P05204)	0.01	-0.043	-0.048	0.041	-0.028	0.073	0.046	0.09	-0.051	-0.264
HDAC2 (UniProt Q92769)	-0.144	0.029	0.008	0.008	-0.041	0	0.007	0.017	0.063	0.024
GALC (UniProt P54803)	0.007	-0.017	-0.071	-0.121	0.049	0.099	-0.014	0.066	0.042	0.159
FDFT1 (UniProt P37268)	0.123	0.401 (active)	0.014	0.013	0.008	-0.052	-0.01	0.042	-0.023	0
FBL (UniProt P22087)	-0.154	0.664	0.034	0.441	0.006	0.077	0.059	-0.069	0.11	-0.093
HLTF (UniProt Q14527)	-0.027	-0.004	-0.042	-0.049	0.008	0.081	0.334 (active)	-0.126	0.013	0.007
IFI30 (UniProt P13284)	0.04	0.061	0.06	0.027	-0.11	-0.133	-0.035	0.01	0.147	-0.02
GTF2E1 (UniProt P29083)	0.042	0.01	0.004	-0.032	-0.026	0.06	0.013	0.012	-0.037	-0.002

Target	log2 fold change [1]	log2 fold change (filanesib)	log2 fold change (zotarolimus)	log2 fold change (idasanutlin)	log2 fold change (alisertib)	log2 fold change [2]	log2 fold change (gefitinib)	log2 fold change [3]	log2 fold change (lapatinib)	log2 fold change (pictilisib)
GNAS (UniProt Q5JWF2)	-0.048	0	-0.03	-0.048	-0.09	0.052	0.108	-0.077	0.02	0.051
HAX1 (UniProt O00165)	-0.056	0.017	0.004	0.04	-0.007	-0.311	-0.041	-0.014	-0.015	-0.145
GBF1 (UniProt Q92538)	-0.005	0.038	0.008	-0.037	-0.013	0.025	-0.012	-0.054	-0.036	-0.036
FDXR isoform 7 (UniProt P22570)	-0.005	-0.122	0.021	-0.179	-0.019	0.06	0.048	0.074	-0.057	0.201
FKBP7 (UniProt Q9Y680)	-0.152	-0.036	-0.029	0.047	-0.063	0.047	0.086	0.003	-0.065	-0.007
HRAS (UniProt P01112)	0.008	-0.023	-0.049	0.075	-0.157	-0.044	0.021	-0.015	0.076	0.012
FERMT3 (UniProt Q86UX7)	0.046	-0.037	0.033	-0.068	-0.104	0	-0.007	0.001	-0.006	0.009
HNRNPF (UniProt P52597)	0.059	-0.03	0.046	0.073	0.03	-0.036	-0.034	-0.026	0.008	-0.088
GALNT1 (UniProt Q10472)	0.224	0.058	0.005	-0.033	0.047	0.044	0.066	0.034	0	0.023
GALNT11 (UniProt Q8NCW6)	-0.012	-0.028	-0.019	-0.042	0	0.052	0.013	0.062	-0.011	0.026
FOXK1 (UniProt P85037)	-0.002	0.361	1 (active)	-0.123	-0.038	0.526	0.516	0.774	0.085	0.584
FBXO42 (UniProt Q6P3S6)	-0.037	0.011	0.025	0.009	0.047	-0.054	0.036	0.07	0.063	-0.088
GPX4 (UniProt P36969)	-0.035	-0.011	-0.248 (active)	0.032	-0.02	0.003	-0.004	0.076	-0.036	-0.034
GLS (UniProt O94925)	0.009	0.029	0.027	-0.192	0.143	0.22	0.033	-0.009	-0.052	0.049
GMEB1 (UniProt Q9Y692)	0.049	0.205	0.042	0.027	-0.041	-0.042	-0.049	0.008	0.031	-0.087
